Assay results: PubChem BioAssay AID1159580 (chemical genetic matrix, 2015)
“And” between values parts separate entries of the source, which are not always exact repeats. Identical values can stand only once. In all, about 5,500 compounds went through this assay and about 2,000 (36%) were called active. Inconclusive results (about 18%) are left out. Rule as the data show it: active = normalized growth mostly below about 0.91 (no sharp cut-off); inconclusive = no clear call, values can overlap the other calls; inactive = mostly above about 0.92. The list shows a part of the results.

Test: chemical genetic growth profiling, strain panel (AID 1159580);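 also: tested at 20 µM; growth read once vehicle control cultures reached saturation at 30 °C; 1 = growth at the plate median or of vehicle wells; lower values mean less growth of the strain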
Details: S. cerevisiae deletion strains, growth OD

Measured: normalized growth

O=C(O)C1=CCCNC1
inactive: locus YAL021C, strain ccr4, hits give low values 1.02 | locus YAL026C, strain drs2, hits give low values 0.991 | locus YAL030W, strain snc1, hits give low values 0.999 | locus YBL061C, strain skt5, hits give low values 0.993 | locus YBR009C, strain hhf1, hits give low values 1.04 | locus YBR021W, strain FUR4, hits give low values 1.02 | locus YBR023C, strain chs3, hits give low values 1.01 | locus YBR171W, strain sec66, hits give low values 0.985 | locus YBR229C, strain ROT2, hits give low values 1 | locus YBR231C, strain swc5, hits give low values 0.981 | locus YBR279W, strain paf1, hits give low values 0.988 | locus YCL011C, strain gbp2, hits give low values 1.01 | locus YCL016C, strain dcc1, hits give low values 1.02 | locus YCL029C, strain bik1, hits give low values 0.974 | locus YCL061C, strain MRC1 (second series), hits give low values 1.01 | locus YCL069W, strain vba3, hits give low values 1 | locus YCR088W, strain abp1, hits give low values 0.989 | locus YDL005C, strain med2, hits give low values 0.978 | locus YDL035C, strain GPR1, hits give low values 0.99 | locus YDL040C, strain nat1, hits give low values 0.989 | locus YDL074C, strain BRE1, hits give low values 0.984 | locus YDL101C, strain DUN1, hits give low values 1.01 | locus YDL185W, strain tfp1, hits give low values 0.968 | locus YDL192W, strain arf1, hits give low values 0.973 | locus YDR001C, strain nth1, hits give low values 0.99 | locus YDR069C, strain doa4, hits give low values 0.999 | locus YDR101C, strain arx1, hits give low values 0.979 | locus YDR137W, strain rgp1, hits give low values 1.01 | locus YDR159W, strain sac3, hits give low values 0.96 | locus YDR162C, strain NBP2, hits give low values 1.04 | locus YDR195W, strain ref2 0.959 | locus YDR297W, strain sur2, hits give low values 1 | locus YDR318W, strain mcm21, hits give low values 0.995 | locus YDR334W, strain swr1, hits give low values 0.979 | locus YDR335W, strain msn5, hits give low values 0.995 | locus YDR363W, strain ESC2, hits give low values 1.01 | locus YDR388W, hits give low values 0.989 | locus YDR392W, strain spt3, hits give low values 0.941 | locus YDR502C, strain sam2, hits give low values 0.987 | locus YEL003W, strain gim4, hits give low values 0.989 | locus YEL037C, strain rad23, hits give low values 0.989 | locus YEL061C, strain CIN8 (second series), hits give low values 0.987 | locus YEL061C, strain CIN8, hits give low values 0.998 | locus YER002W, strain NOP16, hits give low values 0.91 | locus YER015W, strain faa2, hits give low values 0.984 | locus YER016W, strain bim1, hits give low values 0.995 | locus YER110C, hits give low values 0.965 | locus YER111C, strain swi4, hits give low values 0.981 | locus YER155C, strain BEM2 (second series), hits give low values 0.959 | locus YER155C, strain BEM2, hits give low values 0.985 | locus YER167W, strain BCK2, hits give low values 0.991 | locus YFR010W, strain ubp6, hits give low values 0.973 | locus YGL078C, strain dbp3, hits give low values 1.01 | locus YGL086W, strain mad1, hits give low values 0.98 | locus YGL167C, strain pmr1, hits give low values 0.99 | locus YGL173C, strain kem1, hits give low values 0.99 | locus YGL227W, strain vid30, hits give low values 0.989 | locus YGL240W, strain doc1, hits give low values 0.986 | locus YGL248W, strain PDE1, hits give low values 1.02 | locus YGL253W, strain hxk2, hits give low values 0.981 | locus YGR135W, strain pre9, hits give low values 0.997 | locus YGR229C, strain SMI1, hits give low values 1.02 | locus YGR252W, strain gcn5, hits give low values 1.15 | locus YHR013C, strain ard1, hits give low values 0.979 | locus YHR027C, strain rpn1, hits give low values 0.993 | locus YHR030C, strain SLT2, hits give low values 0.985 and 1.04 | locus YHR079C, strain IRE1 (second series), hits give low values 0.974 | locus YHR079C, strain IRE1, hits give low values 1.04 | locus YHR094C, strain hxt1, hits give low values 0.981 | locus YHR129C, strain ARP1, hits give low values 0.992 | locus YHR142W, strain chs7, hits give low values 1.02 | locus YHR200W, strain rpn10, hits give low values 0.984 | locus YIL066C, strain RNR3, hits give low values 1.01 | locus YIL073C, strain SPO22, hits give low values 0.943 | locus YIL125W, strain kgd1, hits give low values 0.987 | locus YIR030C, strain dcg1, hits give low values 0.987 | locus YJL092W, strain hpr5, hits give low values 0.991 | locus YJL095W, strain BCK1 (second series), hits give low values 1 | locus YJL095W, strain BCK1, hits give low values 1.05 | locus YJL115W, strain asf1, hits give low values 0.985 | locus YJL129C, strain trk1, hits give low values 0.99 | locus YJL134W, strain LCB3, hits give low values 0.991 | locus YJL154C, strain vps35, hits give low values 0.98 | locus YJL164C, strain tpk1, hits give low values 1.02 | locus YJL166W, strain qcr8, hits give low values 1.01 | locus YJL168C, strain set2, hits give low values 0.993 | locus YJL187C, strain SWE1 (second series), hits give low values 1.02 | locus YJR043C, strain POL32, hits give low values 1.01 | locus YJR066W, strain TOR1, hits give low values 0.997 | locus YJR075W, strain HOC1, hits give low values 1.01 and 1 | locus YKL009W, strain mrt4, hits give low values 0.961 | locus YKL068W, hits give low values 1 | locus YKL085W, strain MDH1 (second series), hits give low values 0.973 | locus YKL085W, strain MDH1, hits give low values 0.973 | locus YKL160W, strain elf1, hits give low values 1 | locus YKL190W, strain CNB1, hits give low values 0.997 | locus YKR001C, strain vps1, hits give low values 0.999 | locus YKR026C, strain gcn3, hits give low values 0.981 | locus YKR091W, strain srl3, hits give low values 0.995 | locus YLL001W, strain dnm1, hits give low values 0.993 | locus YLL026W, hits give low values 0.994 | locus YLL041C, strain sdh2, hits give low values 0.987 | locus YLR027C, strain aat2, hits give low values 0.969 | locus YLR039C, strain RIC1, hits give low values 0.963 | locus YLR058C, strain SHM2, hits give low values 1.01 | locus YLR102C, strain apc9, hits give low values 0.97 | locus YLR113W, strain HOG1, hits give low values 1.02 | locus YLR221C, strain rsa3, hits give low values 0.96 | locus YLR258W, strain gsy2, hits give low values 1.02 | locus YLR262C, strain YPT6 (second series), hits give low values 1.01 | locus YLR262C, strain YPT6, hits give low values 0.999 | locus YLR268W, strain sec22, hits give low values 0.975 | locus YLR320W, strain mms22, hits give low values 0.963 | locus YLR330W, strain CHS5, hits give low values 0.984 | locus YLR342W, strain FKS1 (second series), hits give low values 0.987 | locus YLR342W, strain FKS1, hits give low values 0.983 | locus YLR357W, strain rsc2, hits give low values 0.969 | locus YLR370C, strain arc18, hits give low values 0.998 | locus YLR371W, strain rom2, hits give low values 0.977 | locus YLR384C, strain iki3, hits give low values 0.973 | locus YLR418C, strain cdc73, hits give low values 1.04 | locus YML016C, strain PPZ1, hits give low values 0.995 | locus YML032C, strain rad52, hits give low values 0.989 | locus YML120C, strain ndi1, hits give low values 1.01 | locus YML124C, strain tub3, hits give low values 1.01 | locus YMR058W, strain fet3, hits give low values 0.992 | locus YMR078C, strain ctf18, hits give low values 0.974 | locus YMR125W, strain sto1, hits give low values 1.01 | locus YMR129W, hits give low values 0.992 | locus YMR205C, strain PFK2, hits give low values 1.01 | locus YMR223W, strain ubp8, hits give low values 1 | locus YMR231W, strain pep5, hits give low values 0.985 | locus YMR263W, strain SAP30, hits give low values 1 and 1.01 | locus YMR307W, strain GAS1, hits give low values 1.12 | locus YNL067W, strain RPL9B, hits give low values 1.03 | locus YNL071W, strain lat1, hits give low values 1 | locus YNL153C, strain GIM3, hits give low values 1.04 and 1.02 | locus YNL175C, strain NOP13, hits give low values 1 | locus YNL183C, strain NPR1, hits give low values 1.01 | locus YNL197C, strain WHI3, hits give low values 0.915 | locus YNL209W, strain ssb2, hits give low values 1.01 | locus YNL224C, strain SQS1, hits give low values 1 | locus YNL233W, strain BNI4, hits give low values 1.02 | locus YNL248C, strain rpa49, hits give low values 0.965 | locus YNL250W, strain rad50, hits give low values 0.978 | locus YNL271C, strain bni1, hits give low values 0.994 | locus YNL298W, strain CLA4, hits give low values 0.987 | locus YNL307C, strain MCK1, hits give low values 0.992 | locus YNL322C, strain KRE1 (second series), hits give low values 1 | locus YNL322C, strain KRE1, hits give low values 1.01 | locus YNR049C, strain mso1, hits give low values 0.976 | locus YNR052C, strain pop2, hits give low values 1.01 | locus YOL006C, strain TOP1, hits give low values 0.976 | locus YOL012C, strain htz1 1.03 | locus YOL147C, strain pex11, hits give low values 0.984 | locus YOR001W, strain rrp6, hits give low values 0.943 | locus YOR061W, strain CKA2, hits give low values 0.992 | locus YOR069W, strain VPS5, hits give low values 0.989 | locus YOR070C, strain gyp1, hits give low values 0.982 | locus YOR080W, strain dia2, hits give low values 0.987 | locus YOR083W, strain WHI5 (second series), hits give low values 1.03 | locus YOR083W, strain WHI5, hits give low values 1.01 | locus YOR106W, strain vam3, hits give low values 1.01 | locus YOR136W, strain idh2, hits give low values 0.984 | locus YOR144C, strain elg1, hits give low values 0.988 | locus YOR184W, strain ser1, hits give low values 0.97 | locus YOR231W, strain MKK1, hits give low values 1.05 | locus YOR265W, strain rbl2, hits give low values 0.992 | locus YOR270C, strain vph1, hits give low values 0.976 | locus YOR290C, strain snf2, hits give low values 0.985 | locus YOR316C, strain cot1, hits give low values 0.98 | locus YPL051W, strain arl3, hits give low values 0.981 | locus YPL055C, strain LGE1, hits give low values 1.01 | locus YPL078C, strain atp4, hits give low values 1.01 | locus YPL106C, strain sse1, hits give low values 1.01 | locus YPL240C, strain hsp82, hits give low values 0.992 | locus YPL256C, strain CLN2, hits give low values 1.03 | locus YPR119W, strain clb2, hits give low values 0.973 | locus YPR141C, strain kar3, hits give low values 0.983 | locus YPR163C, strain tif3, hits give low values 0.983 | locus YPR167C, strain met16, hits give low values 0.958 | strain wtn01, hits give low values 0.985
